# Test results: ChEMBL document CHEMBL4513216, “Probing the Open Global Health Chemical Diversity Library for Multistage-Active Starting Points for Next-Generation Antimalarials” (ACS Infect Dis, 2020)
# Hit rate of the full screen: of about 69,000 compounds, about 8,600 (12%) showed an effect of 50% or more. Shown is part of a subset that was picked to be rich in strong results.
# Test system: Plasmodium berghei
# Experiment: Screen against P. berghei liver stage (PbLuc), transformed with Luciferase, at 10uM
# Type: functional, HepG2
# Conditions: tested at 10 uM
row,Compound,INHIBITION
1,CC(C)COc1cncc(N2CCCC(CC(N)=O)C2)n1 (stereo not given),4.82%
2,O=C(O)c1cc(S(=O)(=O)Nc2ccc(F)cc2Cl)cc2c1OCCO2,23.5%
3,Cc1nnc(NC(=O)NCc2ccc(OC(C)C)nc2)s1,21.5%
4,CN(C)C(CNC(=O)c1nc(N2CCCC2)ncc1Cl)c1ccco1 (stereo not given),26%
5,CS(=O)(=O)NCc1nnc2n1CCN(CC1CC1)C2,39.2%
6,Clc1ccc2cccnc2c1CN1CCCCC1Cn1cncn1 (stereo not given),45.65%
7,CC(C)(C)c1nc(CN2CCC(N3CCCCC3)CC2)no1,56.3%
8,OC1(CN2CCCC2)CCCN(c2ncnc3[nH]cnc23)C1 (stereo not given),13.9%
9,Cc1nc(-c2nnc[nH]2)sc1C(=O)N1CCCC1c1ccsc1 (stereo not given),72.5%
10,Fc1cccc(Cl)c1CN1CCC(c2n[nH]c3ncccc23)CC1,24.4%
11,c1cc(-c2cnccn2)cc(-c2ccn(CCN3CCCCC3)n2)c1,5.38%
12,CSc1nc(C)cc(N2CCC(c3ncc[nH]3)CC2)n1,44.6%
13,Cc1noc([C@H]2COC[C@H]3CN(C(=O)Cc4cccc(F)c4)C[C@H]32)n1,38.5%
14,O=S(=O)(C1CC1)N1CCc2ncnc(-c3ccncc3)c2CC1,12.1%
15,CCC(=O)N1CCC2(CC1)COCCN2Cc1ccc(F)cc1,66%
16,COCCN1CCC1c1cc(NC2CCCC2)nc(C)n1 (stereo not given),4.41%
17,Cc1ccc(C(=O)Nc2ccc(N3CCCC3)cn2)cc1F,-6.12%
18,CN(C)c1cccc(C(=O)N2CCC(c3n[nH]c(C4CC4)n3)CC2)c1,13.3%
19,Cc1cnn(CC2CN(Cc3nc4ccccc4nc3C)CCO2)c1 (stereo not given),58%
20,CCCNC(=O)CCNc1cncc(-n2nc(C)cc2C)n1,-2.03%
21,NS(=O)(=O)N1CCc2ccc(NC(=O)CCc3ccncc3)cc21,38.5%
22,NC(=O)CSc1ccccc1NC(=O)CC1C=CCC1 (stereo not given),-54.9%
23,Cc1cc(NC(=O)CNC2CCCN(c3cccnn3)C2)on1 (stereo not given),21%
24,CC(C)N(C)Cc1cc(=O)n2c(n1)CN(C(=O)c1ccc[nH]1)CCC2,26.7%
25,NC(=O)COc1ccc(C2NC(=O)CN2Cc2ccc(Br)cc2)cc1 (stereo not given),15.9%
26,Cn1cnnc1CN1CCC2(CCC(=O)N(Cc3ccccc3)C2)CC1,76.2%
27,C[C@@H]1CN(CC(C)(C)N2CCOCC2)CC[C@@]1(O)C1CCOCC1,27.7%
28,Cc1ccc(CN(CCCn2ccnc2)Cc2cnc(N(C)C)nc2)s1,-16.5%
29,CNc1cc(C2CN(CC(=O)N(C)C)CCO2)nc(C)n1 (stereo not given),14.7%
30,CCCOCC1CCN(C(=O)c2cnc(-c3csc(C)n3)nc2O)C1 (stereo not given),-33.9%
